The source of these data is PubChem BioAssay.

The target in this test is Epidermal growth factor receptor (Homo sapiens) (UniProt P00533). Kind of test: EGFR binders on small-molecule microarrays, primary screen, biochemical, small-molecule microarray, 635 nm fluorescence (AID 1104).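 Note: score merges 667 nm emission intensity with spot signal to noise over triplicate slides.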 Particulars: EGFR binding, higher = more signal.
Epidermal growth factor receptor (Homo sapiens), sequence (P00533 whole entry, looked up): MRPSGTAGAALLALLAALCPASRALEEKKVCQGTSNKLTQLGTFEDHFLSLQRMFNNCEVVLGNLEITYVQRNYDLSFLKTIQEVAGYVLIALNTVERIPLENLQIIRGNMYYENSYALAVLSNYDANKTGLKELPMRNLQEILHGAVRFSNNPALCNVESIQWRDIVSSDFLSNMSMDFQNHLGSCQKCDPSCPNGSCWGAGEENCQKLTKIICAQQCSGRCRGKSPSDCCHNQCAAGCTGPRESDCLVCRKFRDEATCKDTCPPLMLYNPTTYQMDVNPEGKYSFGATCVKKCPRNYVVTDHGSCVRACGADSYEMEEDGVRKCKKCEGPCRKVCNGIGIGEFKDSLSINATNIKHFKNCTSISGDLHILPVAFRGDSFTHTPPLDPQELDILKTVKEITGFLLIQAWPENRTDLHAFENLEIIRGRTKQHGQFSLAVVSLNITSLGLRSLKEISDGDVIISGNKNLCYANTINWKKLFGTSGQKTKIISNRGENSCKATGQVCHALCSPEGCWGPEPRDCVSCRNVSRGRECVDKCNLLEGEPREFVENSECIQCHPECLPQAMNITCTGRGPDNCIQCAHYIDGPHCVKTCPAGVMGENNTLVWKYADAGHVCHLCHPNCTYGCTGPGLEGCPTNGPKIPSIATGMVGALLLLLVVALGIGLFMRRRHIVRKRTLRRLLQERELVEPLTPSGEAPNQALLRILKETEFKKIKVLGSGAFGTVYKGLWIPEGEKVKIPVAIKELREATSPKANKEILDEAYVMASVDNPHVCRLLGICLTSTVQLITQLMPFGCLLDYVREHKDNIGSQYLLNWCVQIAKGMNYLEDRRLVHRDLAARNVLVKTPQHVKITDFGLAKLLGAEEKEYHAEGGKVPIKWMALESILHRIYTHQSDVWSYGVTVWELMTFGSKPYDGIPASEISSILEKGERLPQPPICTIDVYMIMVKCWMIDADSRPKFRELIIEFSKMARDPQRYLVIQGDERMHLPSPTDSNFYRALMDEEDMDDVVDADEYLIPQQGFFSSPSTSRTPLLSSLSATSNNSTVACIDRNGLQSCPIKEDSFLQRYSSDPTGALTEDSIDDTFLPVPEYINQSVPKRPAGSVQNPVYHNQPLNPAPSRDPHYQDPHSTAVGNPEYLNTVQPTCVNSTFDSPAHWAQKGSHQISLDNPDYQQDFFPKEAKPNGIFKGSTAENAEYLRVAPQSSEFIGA
Regarding `CC(C)C(O)C1C=CC2C(=O)N(C)C(=O)C2N1Nc1ccccc1` (stereo unspecified), the composite z-score was -0.0756.
For `Cc1c(NC(=O)/C(C#N)=C/C=C/c2ccc(N(C)C)cc2)c(=O)n(-c2ccccc2)n1C`, the composite z-score amounted to 0.994.
Under `COc1cc(CO)cc(I)c1O[C@H]1C=C(C(=O)NCCO)C[C@@H](N(Cc2ccc(F)cc2)C(=O)C2CCCO2)[C@@H]1O` (stereo partly specified) stands 0.346.
For the molecule `O=C1C[C@@](C(=O)NCC(F)(F)F)(c2ccc([N+](=O)[O-])cc2)[C@@H](c2ccc(CO)cc2)N1C1CCCCC1`, the composite z-score came out at 0.308.
For the molecule `COC(=O)Cn1c(C(=O)N2CCCC2)cc2c1C[C@H]1CN(C(=O)c3ccccc3)[C@@](Cc3ccc(F)cc3)(C(=O)OC)[C@@H]21`, the composite z-score was 0.588.
For the molecule `O=C(CS)NCCCCCCNC(=O)[C@H]1C[C@H]2C(=O)N[C@@H](Cc3ccccc3)C(=O)N2[C@H]1c1cccc(OCCO)c1`, the composite z-score is 1.39.
`COc1cc2c(cc1OC)CN(C(=O)[C@H]1[C@@H]3C(=O)O[C@@H](c4ccccc4)[C@@H](c4ccccc4)N3[C@@H](c3ccc(OCCO)cc3)[C@]13C(=O)Nc1ccc(C#CC4(O)CCCCCC4)cc13)CC2` showed a composite z-score of 1.02.
As to `O=C1O[C@H](c2ccccc2)[C@H](c2ccccc2)N2[C@H]1[C@@H](C(=O)O)[C@]1(C(=O)Nc3ccccc31)[C@H]2c1ccc(O)cc1`, the composite z-score was -0.552.
Consider `CC(=O)N1Cc2ccccc2C[C@]2(N=C(c3ccc(OCCCO)cc3)O[C@@H]2c2ccccc2)C1=O`, for which the composite z-score was 0.17.
For the molecule `Cc1ccc(S[C@]2(C(=O)O)CC(=O)N(Cc3ccccc3Cl)[C@@H]2c2ccc(CO)cc2)cc1`, the composite z-score was -0.84.
Next, `COc1c(C)cc(-c2cc3c(c(-c4ccccc4)n2)[Si](C(C)C)(C(C)C)OC3)cc1C`: 0.186; `O=C(CCCCCCC(=O)Nc1ccccc1)N/N=C/c1ccccc1`: 0.0504.
Regarding `CCOC(=O)C[C@H]1[C@H](OC(=O)Cc2ccc3c(c2)OCO3)[C@@H](NC(=O)C2CCCCC2)c2cc(OCCCO)ccc2N1C(=O)c1ccc2ccccc2n1`, the composite z-score amounted to 0.713.
Next, `O=C(NC1CC1)[C@@H]1c2ccccc2C(=O)N(Cc2ccccc2)[C@H]1c1ccc(CO)cc1`: -0.375; `NC(N)=NCc1cn(CCc2c[nH]c3ccccc23)nn1`: 0.699.
Next, `COCCCNC(=O)[C@@]1(Sc2ccc(C)cc2)CC(=O)N(Cc2cc(C(F)(F)F)cc(C(F)(F)F)c2)[C@@H]1c1ccc(CO)cc1`: -0.107.
Under `O=C1O[C@@H](c2ccccc2)[C@@H](c2ccccc2)N2[C@@H](c3ccc(O)cc3)[C@]3(C(=O)Nc4ccc(C#CC5=CCCCC5)cc43)[C@@H](C(=O)N3CCN(c4ncccn4)CC3)[C@H]12` stands 0.383; under `COCCOC(=O)N1C(=O)[C@@]2(c3cc(C#CC4=CCCCC4)ccc31)[C@H](c1ccccc1OCCO)N1[C@H](c3ccccc3)[C@H](c3ccccc3)OC(=O)[C@H]1[C@@H]2C(=O)N1CCc2cc(OC)c(OC)cc2C1`, 0.733.
Regarding `CC[C@H]1C2=C3C(CC[C@H]4C(OCc5ccc(F)cc5C(F)(F)F)OC[C@](C)([C@@H]34)N(C(=O)OC(C)(C)C)C2)C2COC(=O)OCC21` (stereo partly specified), the composite z-score amounted to 0.128.
Turning to `CO[C@H]1O[C@H](CO)[C@@H](OC(=O)Nc2ccccc2-c2ccccc2)[C@H](OC(=O)Nc2ccc3c(c2)OCO3)[C@@H]1OC(=O)Nc1ccc2c(c1)OCO2`, the composite z-score amounted to 0.0757.
With `COCCCNC(=O)[C@@]1(Sc2ccc(C)cc2)CC(=O)N(C2Cc3ccccc3C2)[C@@H]1c1ccc(CO)cc1I`, the composite z-score is -0.689.
For the molecule `Cc1ccc(S[C@]2(C(=O)NCc3ccccc3)CC(=O)N(C(C)C)[C@@H]2c2ccc(CO)cc2I)cc1`, the composite z-score was -0.474.
`CC(C)C(O)C1C=CC2C(=O)N(C)C(=O)C2N1N(c1ccccc1)c1ccccc1` (stereo unspecified) showed a composite z-score of -0.381.
Under `O=C1OCC=C[C@H]2OC34C=CCN(Cn5nnc6ccccc65)C(=O)[C@H]3N(CCCCCCO)C(=O)[C@@H]4[C@@H]12` (stereo partly specified) stands -0.896; under `COC(=O)[C@@]1(Cc2ccccc2)[C@H]2c3cc(C(=O)N4CCCC4)n(Cc4cc(F)cc5c4OCOC5)c3C[C@H]2CN1C(=O)c1ccccc1`, -0.12.
In turn, `O=C(O)[C@H](Cc1ccccc1)n1cc(-c2ccccn2)nn1` had a composite z-score of 0.211.
As for `CN(C)CCCNC(=O)[C@@]1(c2ccc([N+](=O)[O-])cc2)CC(=O)N(CC23CC4CC(CC(C4)C2)C3)[C@@H]1c1ccc(CO)cc1`, the composite z-score amounted to 0.201.
Take `CCOC(=O)C[C@H]1[C@H](OC(=O)c2ccc(-c3ccccc3)cc2)[C@@H](NC(=O)c2ccc3ccccc3n2)c2cc(OCCCO)ccc2N1C(=O)c1ccccc1`: the composite z-score turned out to be 0.143.
`CCOC(=O)C1=CC[C@@H](c2ccccc2)N(S(=O)(=O)c2ccc(C)cc2)C1` yielded a composite z-score of 0.0223.
In turn, `CCOC(=O)[C@H]1C/C=C/C[C@H](C(=O)OCC)C(=O)O[C@H]2[C@@H](OC)O[C@H](CO)[C@@H](OC(=O)Nc3ccc(OC)cc3)[C@@H]2OC1=O` displayed a composite z-score of 0.368.
`COC(=O)[C@H](Cc1ccccc1)N1CC(/C=C/C2CC2)=C[C@@H]1[C@@H](O)Cc1ccccc1`: the composite z-score was 0.688.
As to `Cc1ccc(F)cc1S(=O)(=O)N[C@@H]1CCN(Cc2ccc(Oc3ccccc3)cc2)C1`, the composite z-score was -0.0463.
Turning to `COCCOC(=O)N1C(=O)[C@@]2(c3cc(C#Cc4ccc(OC)cc4)ccc31)[C@H](C(=O)NC[C@H](O)c1ccccc1)[C@H]1C(=O)O[C@H](c3ccccc3)[C@H](c3ccccc3)N1[C@@H]2c1ccc(O)cc1`, the composite z-score came to 0.725.
`CN(C)CCCNC(=O)[C@@H]1c2ccccc2C(=O)N(CC23CC4CC(CC(C4)C2)C3)[C@H]1c1ccc(CO)cc1` yielded a composite z-score of 0.425.
Regarding `CCOC(=O)[C@@H]1[C@@H]2C(=O)N(CC)C(=O)[C@@H]2C[C@@H]1Sc1ccccc1`, the composite z-score came out at 0.169.
As to `CC(C)C(=C=CC[C@@H](O)c1ccccc1OCCO)C[C@@H](O)COCc1ccccc1`, the composite z-score came out at 0.22.
